Experimental data reported in PubChem BioAssay AID589 (National Center for Advancing Translational Sciences (NCATS), 2007).
In all, about 59,000 compounds went through this assay and about 6,200 (11%) were called active. Inconclusive results (about 9%) are left out. The sample holds actives, similar compounds and a random draw of the others, so the mix is not that of the screen. Rule as the data show it: active = max dye-equivalent concentration above about 10 nM; inconclusive = mostly about 1.1 nM to 9.6 nM; inactive = weaker than that. Where a structure was tested more than once in an assay, its records may differ in their call.

test: qHTS Assay for Spectroscopic Profiling in 4-MU Spectral Region; details: compound autofluorescence, 340/450 nm, 4-MU equivalents; hits give high values
Description: NIH Molecular Libraries Screening Centers Network [MLSCN] NIH Chemical Genomics Center [NCGC] […] Occasionally, the artifactual effect may originate from the compounds own spectral or other biophysical properties which generally tend to track its assay concentration. Pre-screening/profiling the library with respect to the compounds spectral properties should help one exclude false positives early on. While the most informative fluorescent profiling data set is obtained by performing a full excitation and emission scan of each well by using a monochromator-based plate reader, such an approach is practical only on a very limited scale as scanning each well requires long time. An alternative approach, applied here, is to perform plate reader scans using selected excitation and emission wavelength pairs to generate a multidimensional relational database that correlates compound concentration and the respective relative fluorescence intensity at a given wavelength set. A standard curve of 4-methylumbelliferone (4-MU) present on each plate as six-point concentration series, was used to compute a normalized fluorescence response, termed dye-equivalent concentration, for each compound at each concentration.
NCGC Assay Protocol Summary: Buffer: 100 mM Tris buffer, pH 8.0 Dye standard plate: The wells in columns 1 through 4 of a Kalypsys polypropylene 1536-well compound plate were filled with standard solutions of fluorophore corresponding to the spectral region of interest. Solutions of 4-MU were placed in the following wells: A1, B1: 3 mM, A2, B2: 300 uM, A3, B3: 30 uM, A4, B4: zero (DMSO), C1, D1: 3 uM, C2, D2: 900 nM, C3, D3: 300 nM, C4, D4: zero (DMSO). Assay Steps: Six uL of buffer were dispensed to 1536-well Greiner black plates. Compounds and dye standards (23 nL) were transferred via Kalypsys PinTool. The plates were incubated for 15 min at room temperature, and then read on ViewLux (Perkin-Elmer) High-throughput CCD imager using 340 nm and 450 nm excitation and emission filter set. Keywords: NIH Roadmap, MLSCN, MLI, MLSMR, qHTS, NCGC, Fluorescent Profiling, 4MU, 4-MU

**Q.** Which max dye-equivalent concentration does the source give for `CC(=O)O[C@H]1CC[C@@]2(C)[C@@H](CC[C@H]3[C@H]2CC(=O)[C@]2(C)[C@@H]3C[C@@H](N3CC3)[C@H]2C(C)=O)C1` here?
**A.** inactive

**Q.** With `CC[C@@](O)(C(=O)O)c1cc2n(c(=O)c1CO)Cc1cc3ccccc3nc1-2` as the molecule, how does the max dye-equivalent concentration read?
**A.** 840 nM (active)

**Q.** Which max dye-equivalent concentration does the source give for `O=C(c1cc2nc(-c3ccccc3)cc(-c3ccccc3)n2n1)N1CCC2(CC1)OCCO2` here?
**A.** 64 nM (active)

**Q.** With `C[C@H](Br)C(=O)N[C@H](CO)C(=O)O` as the molecule, how does the max dye-equivalent concentration read?
**A.** inactive

**Q.** For `CCNC[C@H](O)c1cccc(O)c1`, which max dye-equivalent concentration is on record?
**A.** inactive

**Q.** Which max dye-equivalent concentration does the source give for `CSC1=NP(=S)(SC)N(C)c2nc3n(c21)CCC3` (stereo unspecified) here?
**A.** 22 nM (active)

**Q.** Which max dye-equivalent concentration does the source give for `C[N+]1(C)C2CC(OC(=O)C(CO)c3ccccc3)CC1[C@@H]1O[C@H]21` (stereo partly specified) here?
**A.** inactive

**Q.** For `Cc1cccc(-n2c(C)nc3cc(C(=O)N4CCC5(CC4)OCCO5)ccc32)c1`, which max dye-equivalent concentration is on record?
**A.** inactive

**Q.** For `Cc1ccc(S(=O)(=O)O[C@H]2CN3CCC2CC3)cc1`, which max dye-equivalent concentration is on record?
**A.** inactive

**Q.** With `C=CCN1C(=O)C2(C(C(=O)OCC)=C(N)Oc3c2c(=O)oc2ccccc32)c2ccccc21` (stereo unspecified) as the molecule, how does the max dye-equivalent concentration read?
**A.** inactive

**Q.** With `NC[C@H](O)c1ccc(O)cc1` as the molecule, how does the max dye-equivalent concentration read?
**A.** inactive

**Q.** For `N[C@H](C(=O)O)c1cc(=O)[nH]o1`, which max dye-equivalent concentration is on record?
**A.** inactive

**Q.** Which max dye-equivalent concentration does the source give for `CC(C)(O)/C=C\C(=O)[C@](C)(O)[C@H]1[C@H](O)C[C@]2(C)[C@@H]3CC=C4[C@@H](C=C(O)C(=O)C4(C)C)[C@]3(C)C(=O)C[C@@]12C` here?
**A.** inactive

**Q.** For `CCN1C[C@@]2(COC)CC[C@H](OC)[C@]34[C@@H]1[C@]1(OCO[C@@]15C[C@@H](OC)C1C[C@H]3[C@H]5[C@@H]1OC)[C@H](O)[C@@H]24`, which max dye-equivalent concentration is on record?
**A.** inactive

**Q.** Which max dye-equivalent concentration does the source give for `C[C@]12CC[C@H](O)C[C@@H]1CC[C@H]1[C@H]2CC[C@]2(C)C(=O)CC[C@@H]12` here?
**A.** 69 nM (active)

**Q.** And the outcome?
**A.** inactive

**Q.** With `CCN(CC)CCn1ncc2c(N)ncnc21` as the molecule, how does the max dye-equivalent concentration read?
**A.** inactive

**Q.** For `CN1CCN(C(=O)O[C@@H]2c3nccnc3C(=O)N2c2ccc(Cl)cn2)CC1`, which max dye-equivalent concentration is on record?
**A.** inactive

**Q.** With `CN1[C@@H]2CC[C@H]1CC(OC(=O)c1cc(Cl)cc(Cl)c1)C2` (stereo partly specified) as the molecule, how does the max dye-equivalent concentration read?
**A.** inactive

**Q.** With `CC(=O)NBr` as the molecule, how does the max dye-equivalent concentration read?
**A.** inactive

**Q.** For `C[C@H]1CC[C@@]2(NC1)O[C@@H]1C[C@H]3[C@@H]4CC=C5C[C@@H](O)CC[C@]5(C)[C@@H]4CC[C@]3(C)[C@@H]1[C@@H]2C`, which max dye-equivalent concentration is on record?
**A.** inactive

**Q.** For `CC1=CC(=O)C2=C(C)C[C@H](O)[C@@H]3[C@@H](OC(=O)[C@H]3C)[C@H]12`, which max dye-equivalent concentration is on record?
**A.** inactive

**Q.** For `C[C@@]12CC[C@H]3[C@@H](CC[C@]4(O)C[C@H](O)CC[C@@]34C=O)[C@]1(O)CC[C@@H]2C1=CC(=O)OC1`, which max dye-equivalent concentration is on record?
**A.** inactive

**Q.** Which max dye-equivalent concentration does the source give for `C[C@]12CC[C@H](O)CC1=CC[C@@H]1[C@H]2CC[C@]2(C)C(=O)CC[C@H]12` here?
**A.** inactive

**Q.** With `CS(=N)(=O)CC[C@H](N)P(=O)(O)O` (stereo partly specified) as the molecule, how does the max dye-equivalent concentration read?
**A.** inactive

**Q.** With `COC(=O)C(O)(c1ccc(NC(=O)c2ccco2)c(OC)c1)C(F)(F)F` (stereo unspecified) as the molecule, how does the max dye-equivalent concentration read?
**A.** inactive

**Q.** For `NCCc1c[nH]c2ccc(O)cc12`, which max dye-equivalent concentration is on record?
**A.** inactive

**Q.** For `c1ccc(N2CC[C@@]3(CCCNC3)C2)nc1`, which max dye-equivalent concentration is on record?
**A.** inactive

**Q.** For `CCOC(=O)c1c(-c2ccccc2)oc2ccc(OC(=O)N(C)C)cc12`, which max dye-equivalent concentration is on record?
**A.** 50 nM (active)

**Q.** For `O=C(c1cc(-c2ccncc2)nc2ccccc12)N1CCC2(CC1)OCCO2`, which max dye-equivalent concentration is on record?
**A.** inactive

**Q.** For `O=C1C2CCN(CC2)C1(CO)CO`, which max dye-equivalent concentration is on record?
**A.** inactive

**Q.** Which max dye-equivalent concentration does the source give for `NCCc1ccc(S(=O)(=O)F)cc1` here?
**A.** inactive

**Q.** Which max dye-equivalent concentration does the source give for `c1ccc2c(c1)[I+]c1ccccc1-2` here?
**A.** inactive

**Q.** Which max dye-equivalent concentration does the source give for `NCC[Se][Se]CCN` here?
**A.** inactive

**Q.** Which max dye-equivalent concentration does the source give for `c1csc(CN2CCCC3(CCNCC3)C2)n1` here?
**A.** inactive

**Q.** With `CC[C@]1(O)C(=O)OCc2c1cc1n(c2=O)Cc2cc3ccccc3nc2-1` as the molecule, how does the max dye-equivalent concentration read?
**A.** 2300 nM (active)

**Q.** For `O=C(Nc1cccc(F)c1)N1CC[C@@]2(CCCN(C(=O)Oc3ccccc3)C2)C1`, which max dye-equivalent concentration is on record?
**A.** inactive

**Q.** With `COc1cc(C[C@H](C)N)c(OC)cc1I` as the molecule, how does the max dye-equivalent concentration read?
**A.** inactive

**Q.** Which max dye-equivalent concentration does the source give for `CCN1c2nc3c(C)cccn3c(=O)c2CC2(C(=O)N(C)C(=O)N(C)C2=O)C1C` (stereo unspecified) here?
**A.** 29 nM (active)

**Q.** With `CC(C)(O)[C@H]1[C@H]2OC(=O)[C@@H]1[C@]1(O)C[C@H]3O[C@]34C(=O)O[C@H]2[C@]14C` as the molecule, how does the max dye-equivalent concentration read?
**A.** inactive

**Q.** Which max dye-equivalent concentration does the source give for `C/C(CCc1c[nH]c2ccccc12)=N\O` here?
**A.** 13 nM (active)

**Q.** Which max dye-equivalent concentration does the source give for `CCN1C[C@]2(C)CC[C@H](O)[C@@]34[C@@H]5CC6[C@@H](OC)C[C@@](O)([C@@H]5[C@@H]6O)[C@H](C[C@@H]23)[C@H]14` here?
**A.** inactive

**Q.** Which max dye-equivalent concentration does the source give for `COc1ccc(C2NCc3ccc4c(c3-n3cccc32)OCO4)cc1OC` (stereo unspecified) here?
**A.** inactive

**Q.** Which max dye-equivalent concentration does the source give for `CC(=O)c1c(O)c(C)c(O)c(Cc2c(O)c3c(c(C(=O)/C=C\c4ccccc4)c2O)OC(C)(C)C=C3)c1O` here?
**A.** inactive

**Q.** For `CC(C)CCC1(CCN)C(=O)NC(=O)NC1=O`, which max dye-equivalent concentration is on record?
**A.** inactive

**Q.** With `c1csc(CN2CC3(CCNCC3)C2)n1` as the molecule, how does the max dye-equivalent concentration read?
**A.** inactive

**Q.** Which max dye-equivalent concentration does the source give for `NC(=O)c1ccc(OC[C@H](O)CN2CC=C(c3ccc(F)cc3)CC2)cc1` here?
**A.** inactive

**Q.** Which max dye-equivalent concentration does the source give for `CCOC(=O)c1c(N)n(Cc2ccccc2)c2nc3ccccc3nc12` here?
**A.** 1100 nM (active)

**Q.** For `O=C(O)C(=O)Cc1ccc2c(c1)OCO2`, which max dye-equivalent concentration is on record?
**A.** inactive

**Q.** For `c1ccc(CN2CC[C@@]3(CCCNC3)C2)cc1`, which max dye-equivalent concentration is on record?
**A.** 11 nM (active)

**Q.** With `C[C@@]12CC[C@H](O)C[C@@H]1CC[C@@H]1[C@@H]2CC[C@@]2(C)[C@@H](C3=CC(=O)OC3)[C@H](O)C[C@]12O` as the molecule, how does the max dye-equivalent concentration read?
**A.** inactive
